Values joined by “and” are separate entries in the source; they are usually repeats but may differ in a detail not shown here. Equal entries are not always repeated. Inconclusive results are not listed. Some compounds were tested as several samples or in several runs, with calls that do not always agree. Active and inactive are the calls of the source. How the source made its calls, unless noted: active means hit-call score of the fitted dose curve at least 0.9, where 1 is the maximum; inconclusive means response in the unintended direction; inactive means score below 0.9.
What was measured:
[1] = tested on: frog Estrogen Receptor (ER), gene 398734; assay: ATG_frER1_XSP2: Attagene TRANS-FACTORIAL Multi-Species (XSP2) HepG2 Assay for frog Estrogen Receptor (ER) (AID 2283821);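 further: hits raise reporter mRNA above DMSO baseline so potency means agonist or activator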
How it was run: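 Steps: transfect HepG2 with multiple reporter transcription units; treat with chemical for 24 h; isolate RNA, reverse-transcribe, PCR-amplify, label with 6-FAM, digest with HpaI; resolve fragments by capillary electrophoresis. Signal is scored against DMSO.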

[2] = tested on: zebrafish Estrogen Receptor (ER2b), gene 317733; assay: ATG_zfER2b_XSP2: Attagene TRANS-FACTORIAL Multi-Species (XSP2) HepG2 Assay for zebrafish Estrogen Receptor (ER2b) (AID 2283823);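 further: fitted upward as reporter gain over DMSO so potency reflects activation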
How it was run: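 Transfect HepG2 with GAL4-UAS reporter constructs; dose chemicals, 24 h; isolate RNA, RT-PCR, FAM-label, HpaI digest; capillary electrophoresis. Gain-of-signal vs DMSO.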

[3] = target: Estrogen receptor (Homo sapiens) (UniProt P03372); assay: ATG_hERa_XSP2: Attagene TRANS-FACTORIAL Multi-Species (XSP2) HepG2 Assay for human Estrogen Receptor (ERa) (AID 2283827)
How it was run: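 HepG2 cells transiently transfected with multiplexed GAL4-UAS reporters driven by chimeric receptor-Gal4 proteins, dosed 24 h with 3 nM 6-alpha-fluorotestosterone and 1.5 nM norgestrel present. Reporter mRNA by RT-PCR and capillary electrophoresis; gain-of-signal fit versus DMSO.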

[4] = tested on: frog Estrogen Receptor (ER2), gene 100174814; assay: ATG_frER2_XSP2: Attagene TRANS-FACTORIAL Multi-Species (XSP2) HepG2 Assay for frog Estrogen Receptor (ER2) (AID 2283828)
How it was run: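 Multiplexed transactivation in HepG2: frog estrogen receptor fused to Gal4 drives a UAS reporter. Signal is reporter mRNA after 24 h treatment.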

[5] = target: Peroxisome proliferator-activated receptor gamma (Homo sapiens) (UniProt P37231); assay: ATG_hPPARg_XSP2: Attagene TRANS-FACTORIAL Multi-Species (XSP2) HepG2 Assay for human Peroxisome Proliferator-activated Receptor gamma (PPARg) (AID 2283829);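 further: actives raise reporter mRNA above DMSO so AC50 reflects PPARg activation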
How it was run: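 Transient MRTU transfection, HepG2; TRANS format (exogenous NR-Gal4 chimeras). 24 h chemical exposure with 3 nM 6-alpha-fluorotestosterone and 1.5 nM norgestrel present. Readout: reporter mRNA via RT-PCR/CE fluorescence, up-direction vs DMSO.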

[6] = target: mouse Peroxisome Proliferator-activated Receptor gamma (PPARg), Pparg (gene 19016) (UniProt P37238); assay: ATG_mPPARg_XSP2: Attagene TRANS-FACTORIAL Multi-Species (XSP2) HepG2 Assay for mouse Peroxisome Proliferator-activated Receptor gamma (PPARg) (AID 2283830);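 further: hits are gains in reporter mRNA above DMSO so AC50 marks activation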
How it was run: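 HepG2 cells transiently transfected with GAL4-UAS reporter units for chimeric NR-Gal4 proteins including mouse PPARg, exposed 24 h; medium contained 3 nM 6-alpha-fluorotestosterone and 1.5 nM norgestrel. Reporter mRNA quantified by RT-PCR, HpaI digestion and capillary electrophoresis, vs DMSO.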

[7] = target: Nuclear receptor subfamily 1 group I member 2 (Mus musculus) (UniProt O54915); assay: ATG_mPXR_XSP2: Attagene TRANS-FACTORIAL Multi-Species (XSP1) HepG2 Assay for mouse Pregnane X Receptor (PXR) (AID 2283831)
How it was run: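 Transient HepG2 transfection, multiplexed GAL4-UAS reporters, NR-GAL4 chimeras. 24 h compound exposure. Readout: reporter mRNA, RT-PCR, fluorescent capillary electrophoresis; positive direction vs DMSO baseline.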

[8] = target: zebrafish Thyroid Hormone Receptor alpha (TRa), thraa (gene 30670) (UniProt Q98867); assay: ATG_zfTRa_XSP2: Attagene TRANS-FACTORIAL Multi-Species (XSP1) HepG2 Assay for zebrafish Thyroid Hormone Receptor alpha (TRa) (AID 2283832);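 further: actives raise zebrafish TRa-Gal4 reporter transcript above DMSO baseline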
How it was run: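 Transient transfection of human HepG2 with GAL4-UAS reporter units, then 24 h chemical treatment. RNA isolated, reverse-transcribed, PCR-amplified, FAM-labelled, HpaI-digested and run on capillary electrophoresis. Gain-of-signal relative to DMSO.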

[9] = tested on: zebrafish Peroxisome Proliferator-activated Receptor gamma (PPARg), gene 557037; assay: ATG_zfPPARg_XSP2: Attagene TRANS-FACTORIAL Multi-Species (XSP2) HepG2 Assay for zebrafish Peroxisome Proliferator-activated Receptor gamma (PPARg) (AID 2283833);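 further: actives increase reporter signal over DMSO so AC50 reflects activation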
How it was run: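 Transfect HepG2 with multiplexed GAL4-UAS reporter constructs; dose chemical 24 h; isolate RNA, reverse-transcribe, PCR-amplify, label and digest reporter products; resolve by capillary electrophoresis. Activity taken as increase over DMSO.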

[10] = tested on: turtle Thyroid Hormone Receptor, alpha (TRa), gene 101949057; assay: ATG_trTRa_XSP2: Attagene TRANS-FACTORIAL Multi-Species (XSP1) HepG2 Assay for turtle Thyroid Hormone Receptor, alpha (TRa) (AID 2283834);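 further: hits raise reporter mRNA over the DMSO baseline so AC50 marks activators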
How it was run: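 Readout: reporter mRNA induction, fluorescence after RT-PCR, HpaI digestion and capillary electrophoresis. Transiently transfected HepG2, exogenous NR-Gal4 chimera driving GAL4-UAS reporter, 24 h compound exposure. Activity fitted upward relative to DMSO baseline.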

[11] = ATG_M_61_XSP2: Attagene TRANS-FACTORIAL Multi-Species (XSP2) HepG2 Assay for M61 Transcription Factor (Internal Marker) (AID 2283835; active means hit-call score of the fitted dose curve at least 0.9, where 1 is the maximum; inactive means score below 0.9;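 further: active means a rise in signal above the DMSO baseline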)
How it was run: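 First, HepG2 cells are transfected with reporter units under GAL4-UAS control. Next, chemicals are applied for 24 h. Then total RNA is reverse-transcribed, amplified, fluorescently labelled and sized by capillary electrophoresis, with gain of signal scored against DMSO.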

[12] = target: zebrafish Thyroid Hormone Receptor beta (TRb), thrb (gene 30607) (UniProt Q9PVE4); assay: ATG_zfTRb_XSP2: Attagene TRANS-FACTORIAL Multi-Species (XSP1) HepG2 Assay for zebrafish Thyroid Hormone Receptor beta (TRb) (AID 2283836)
How it was run: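 Human liver HepG2, transient MRTU transfection (NR-Gal4 chimeras, GAL4-UAS reporters); 24 h compound exposure; total RNA → oligo(dT) RT → PCR → 6-FAM label → HpaI cut → CE fluorescence. DMSO = negative control/baseline.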

[13] = target: human Thyroid hormone Receptor alpha (TRa), THRA (gene 7067) (UniProt P10827); assay: ATG_hTRa_XSP2: Attagene TRANS-FACTORIAL Multi-Species (XSP2) HepG2 Assay for human Thyroid hormone Receptor alpha (TRa) (AID 2283838)
How it was run: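 HepG2 cells were transiently transfected with GAL4-UAS reporter units for chimeric human TRa-Gal4 and dosed for 24 hours, with 3 nM 6-alpha-fluorotestosterone and 1.5 nM norgestrel present. Reporter mRNA was quantified by RT-PCR, FAM labelling and capillary electrophoresis, with gain of signal fitted versus DMSO.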

[14] = target: frog Thyroid hormone Receptor alpha (TRa), thra-a (gene 397942) (UniProt P15204); assay: ATG_frTRa_XSP2: Attagene TRANS-FACTORIAL Multi-Species (XSP2) HepG2 Assay for frog Thyroid hormone Receptor alpha (TRa) (AID 2283839);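 on AC50: AC50 reflects induction of frog TRa-driven reporter mRNA above DMSO baseline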
How it was run: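 Read-out: fluorescent reporter-transcript fragments resolved by capillary electrophoresis after RT-PCR and HpaI cut. Human HepG2 liver cells carry a transfected frog TRα-Gal4 chimera driving a UAS reporter; 24 h exposure, DMSO baseline, positive-direction fit.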

[15] = tested on: chicken Androgen Receptor (AR), gene 422165; assay: ATG_chAR_XSP2: Attagene TRANS-FACTORIAL Multi-Species (XSP2) HepG2 Assay for chicken Androgen Receptor (AR) (AID 2283819);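 further: hits raise reporter mRNA above DMSO so potency is for activation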
How it was run: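 HepG2 cells transiently transfected with chicken AR–GAL4 chimeric reporter constructs, stimulated with 3 nM 6-alpha-fluorotestosterone plus 1.5 nM norgestrel, dosed 24 h. Reporter mRNA quantified by RT-PCR and capillary electrophoresis; gain of signal fitted versus DMSO.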

[16] = ATG_M_19_XSP2: Attagene TRANS-FACTORIAL Multi-Species (XSP2) HepG2 Assay for M32 Transcription Factor (Internal Marker) (AID 2283822)
How it was run: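 Internal background marker in a multi-species nuclear receptor TRANS panel: transfected HepG2 cells exposed 24 h, with 3 nM 6-alpha-fluorotestosterone and 1.5 nM norgestrel present. Readout is RT-PCR of reporter transcripts resolved by capillary electrophoresis, gain-of-signal versus DMSO.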

[17] = ATG_M_32_XSP2: Attagene TRANS-FACTORIAL Multi-Species (XSP2) HepG2 Assay for M19 Transcription Factor (Internal Marker) (AID 2283826)
How it was run: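 Read-out: fluorescent reporter mRNA fragments resolved by capillary electrophoresis after RT-PCR, gain-of-signal versus DMSO baseline. Cells were human HepG2 carrying transfected multi-reporter units, exposed 24 h. Medium contained 3 nM 6-alpha-fluorotestosterone plus 1.5 nM norgestrel.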

[18] = tested on: frog Androgen Receptor (AR), gene 399456; assay: ATG_frAR_XSP2: Attagene TRANS-FACTORIAL Multi-Species (XSP2) HepG2 Assay for frog Androgen Receptor (AR) (AID 2283824);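 further: actives raise reporter signal above DMSO so AC50 reflects agonist-like induction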
How it was run: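 HepG2 cells transiently transfected with GAL4-UAS reporter units and frog (Xenopus laevis) AR-Gal4 chimera; reporter mRNA measured 24 h after dosing by RT-PCR and capillary electrophoresis. Gain of signal fitted relative to DMSO baseline.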

[19] = ATG_XTT_Cytotoxicity_XSP2: Cytotoxicity Assessment in the Attagene TRANS-FACTORIAL Multi-Species (XSP2) HepG2 Assay (AID 2283837)
How it was run: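 HepG2 cells, transiently transfected with multiple reporter constructs, exposed to chemical for 24 h. Cell number assessed with XTT fluorescence read-out; loss of signal fitted relative to DMSO.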

Chain of zebrafish Thyroid Hormone Receptor alpha (TRa), thraa (gene 30670) (Q98867 whole entry, looked up, the tested form may be a part): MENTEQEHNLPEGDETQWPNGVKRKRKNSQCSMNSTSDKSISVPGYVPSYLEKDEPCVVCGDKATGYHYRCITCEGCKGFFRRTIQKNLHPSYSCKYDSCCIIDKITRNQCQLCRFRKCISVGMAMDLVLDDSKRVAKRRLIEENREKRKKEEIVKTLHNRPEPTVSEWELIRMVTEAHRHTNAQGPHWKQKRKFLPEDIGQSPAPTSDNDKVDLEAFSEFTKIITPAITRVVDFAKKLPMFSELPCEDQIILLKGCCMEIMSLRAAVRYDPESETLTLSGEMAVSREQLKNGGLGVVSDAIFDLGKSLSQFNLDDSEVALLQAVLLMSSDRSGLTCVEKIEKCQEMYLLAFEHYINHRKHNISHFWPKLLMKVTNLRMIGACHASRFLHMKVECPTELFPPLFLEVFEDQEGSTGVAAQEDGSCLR
Chain of human Thyroid hormone Receptor alpha (TRa), THRA (gene 7067) (P10827 whole entry, looked up, the tested form may be a part): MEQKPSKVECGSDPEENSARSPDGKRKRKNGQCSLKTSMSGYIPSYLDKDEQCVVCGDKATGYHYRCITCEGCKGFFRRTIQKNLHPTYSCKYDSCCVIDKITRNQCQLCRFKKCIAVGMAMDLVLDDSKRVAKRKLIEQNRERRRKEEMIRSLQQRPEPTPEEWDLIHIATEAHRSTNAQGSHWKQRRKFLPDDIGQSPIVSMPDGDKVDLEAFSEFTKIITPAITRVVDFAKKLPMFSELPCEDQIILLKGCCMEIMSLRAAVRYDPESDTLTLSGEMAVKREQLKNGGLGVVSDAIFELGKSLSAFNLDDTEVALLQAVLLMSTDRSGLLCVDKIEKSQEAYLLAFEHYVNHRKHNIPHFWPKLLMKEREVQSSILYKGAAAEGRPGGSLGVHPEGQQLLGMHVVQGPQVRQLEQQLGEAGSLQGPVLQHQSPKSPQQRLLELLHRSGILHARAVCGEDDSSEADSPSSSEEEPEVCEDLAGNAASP
Chain of Peroxisome proliferator-activated receptor gamma (Homo sapiens) (P37231 whole entry, looked up, the tested form may be a part): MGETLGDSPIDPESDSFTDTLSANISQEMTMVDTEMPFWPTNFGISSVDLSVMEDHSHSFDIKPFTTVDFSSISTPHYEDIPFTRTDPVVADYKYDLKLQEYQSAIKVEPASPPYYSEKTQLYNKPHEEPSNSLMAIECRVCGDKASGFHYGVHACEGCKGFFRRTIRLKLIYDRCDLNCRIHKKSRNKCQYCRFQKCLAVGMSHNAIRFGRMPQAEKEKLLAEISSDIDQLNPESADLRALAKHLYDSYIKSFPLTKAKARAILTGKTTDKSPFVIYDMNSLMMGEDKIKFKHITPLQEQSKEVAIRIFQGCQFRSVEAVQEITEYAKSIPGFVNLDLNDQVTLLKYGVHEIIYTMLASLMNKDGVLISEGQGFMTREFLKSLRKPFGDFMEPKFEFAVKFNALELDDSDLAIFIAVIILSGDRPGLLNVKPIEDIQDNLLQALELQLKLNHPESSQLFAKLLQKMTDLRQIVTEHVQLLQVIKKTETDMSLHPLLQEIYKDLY
Chain of Nuclear receptor subfamily 1 group I member 2 (Mus musculus) (O54915 whole entry, looked up, the tested form may be a part): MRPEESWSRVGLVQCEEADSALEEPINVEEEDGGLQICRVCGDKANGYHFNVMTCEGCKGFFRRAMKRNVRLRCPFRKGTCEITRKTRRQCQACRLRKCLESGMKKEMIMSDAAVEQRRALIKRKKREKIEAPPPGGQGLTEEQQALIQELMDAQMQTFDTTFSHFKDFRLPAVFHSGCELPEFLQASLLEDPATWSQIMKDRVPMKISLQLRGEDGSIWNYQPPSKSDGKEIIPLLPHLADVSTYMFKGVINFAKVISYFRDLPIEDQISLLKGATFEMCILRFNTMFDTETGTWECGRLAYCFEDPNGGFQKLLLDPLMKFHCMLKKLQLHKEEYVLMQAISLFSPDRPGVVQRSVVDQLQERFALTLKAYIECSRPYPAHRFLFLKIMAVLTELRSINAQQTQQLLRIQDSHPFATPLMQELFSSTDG
Chain of mouse Peroxisome Proliferator-activated Receptor gamma (PPARg), Pparg (gene 19016) (P37238 whole entry, looked up, the tested form may be a part): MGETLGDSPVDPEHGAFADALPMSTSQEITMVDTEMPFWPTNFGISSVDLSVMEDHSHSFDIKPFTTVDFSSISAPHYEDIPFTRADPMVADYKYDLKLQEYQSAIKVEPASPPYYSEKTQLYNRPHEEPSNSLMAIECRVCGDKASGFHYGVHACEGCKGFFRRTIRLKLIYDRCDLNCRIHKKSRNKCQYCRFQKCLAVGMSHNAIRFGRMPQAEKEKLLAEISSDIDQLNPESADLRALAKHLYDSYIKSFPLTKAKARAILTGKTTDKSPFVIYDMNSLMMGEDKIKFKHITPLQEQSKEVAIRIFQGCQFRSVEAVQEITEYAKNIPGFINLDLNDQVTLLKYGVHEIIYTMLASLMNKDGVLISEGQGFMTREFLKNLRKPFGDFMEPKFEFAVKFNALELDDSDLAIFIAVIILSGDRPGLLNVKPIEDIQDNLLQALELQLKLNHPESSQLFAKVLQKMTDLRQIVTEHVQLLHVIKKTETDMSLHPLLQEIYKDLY
Chain of zebrafish Thyroid Hormone Receptor beta (TRb), thrb (gene 30607) (Q9PVE4 whole entry, looked up, the tested form may be a part): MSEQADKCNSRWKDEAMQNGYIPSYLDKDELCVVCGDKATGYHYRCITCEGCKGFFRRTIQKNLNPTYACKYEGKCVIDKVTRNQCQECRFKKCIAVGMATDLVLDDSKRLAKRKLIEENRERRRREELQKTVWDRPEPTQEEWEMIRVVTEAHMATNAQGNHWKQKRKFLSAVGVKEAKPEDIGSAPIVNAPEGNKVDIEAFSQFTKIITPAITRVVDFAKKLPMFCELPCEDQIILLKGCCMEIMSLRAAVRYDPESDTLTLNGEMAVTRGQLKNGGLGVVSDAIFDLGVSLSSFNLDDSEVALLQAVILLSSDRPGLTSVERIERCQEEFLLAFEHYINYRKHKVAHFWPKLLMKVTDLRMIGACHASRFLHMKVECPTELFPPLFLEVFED
Chain of frog Thyroid hormone Receptor alpha (TRa), thra-a (gene 397942) (P15204 whole entry, looked up, the tested form may be a part): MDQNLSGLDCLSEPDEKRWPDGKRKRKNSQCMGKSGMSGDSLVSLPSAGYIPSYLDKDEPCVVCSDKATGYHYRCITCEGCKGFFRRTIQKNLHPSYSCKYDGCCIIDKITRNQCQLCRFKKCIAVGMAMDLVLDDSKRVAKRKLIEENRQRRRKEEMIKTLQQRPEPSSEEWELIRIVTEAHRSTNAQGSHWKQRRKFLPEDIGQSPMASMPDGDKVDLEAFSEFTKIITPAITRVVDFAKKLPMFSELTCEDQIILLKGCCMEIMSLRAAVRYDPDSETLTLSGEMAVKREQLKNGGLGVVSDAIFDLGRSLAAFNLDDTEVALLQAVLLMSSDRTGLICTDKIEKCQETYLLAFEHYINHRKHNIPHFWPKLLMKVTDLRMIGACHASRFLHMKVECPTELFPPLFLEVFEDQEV
Chain of Estrogen receptor (Homo sapiens) (P03372 whole entry, looked up, the tested form may be a part): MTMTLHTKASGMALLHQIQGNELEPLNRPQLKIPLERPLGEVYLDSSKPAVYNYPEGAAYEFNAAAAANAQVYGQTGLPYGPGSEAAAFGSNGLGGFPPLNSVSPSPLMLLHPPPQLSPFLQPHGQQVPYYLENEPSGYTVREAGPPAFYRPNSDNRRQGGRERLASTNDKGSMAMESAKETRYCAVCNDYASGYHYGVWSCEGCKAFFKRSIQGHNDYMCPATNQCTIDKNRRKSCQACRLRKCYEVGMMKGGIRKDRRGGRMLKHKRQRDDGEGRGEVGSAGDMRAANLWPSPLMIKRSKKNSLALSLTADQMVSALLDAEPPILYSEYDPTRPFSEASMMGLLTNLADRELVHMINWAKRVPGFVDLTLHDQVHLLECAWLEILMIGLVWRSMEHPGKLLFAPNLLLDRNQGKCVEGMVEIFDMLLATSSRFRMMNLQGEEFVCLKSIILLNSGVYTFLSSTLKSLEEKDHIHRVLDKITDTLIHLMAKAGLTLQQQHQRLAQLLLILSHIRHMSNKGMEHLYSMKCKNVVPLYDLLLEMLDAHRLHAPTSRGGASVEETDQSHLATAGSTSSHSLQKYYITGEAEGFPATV

Question: With `CC(O)(CS(=O)(=O)c1ccc(F)cc1)C(=O)Nc1ccc(C#N)c(C(F)(F)F)c1` (configuration not stated) as the molecule, how does the outcome [1] read?
Answer: inactive

Question: What about the AC50 [2] of the same molecule?
Answer: 50.4 µM (active)

Question: And the outcome [2]?
Answer: inactive

Question: What about the outcome [3] of the same molecule?
Answer: inactive

Question: What about the outcome [4] of the same molecule?
Answer: inactive

Question: What about the outcome [5] of the same molecule?
Answer: inactive

Question: What about the AC50 [6] of the same molecule?
Answer: 46.2 µM (active)

Question: And the outcome [6]?
Answer: inactive

Question: What about the AC50 [7] of the same molecule?
Answer: 4.25 µM (active)

Question: And the outcome [8]?
Answer: inactive

Question: And the outcome [9]?
Answer: inactive

Question: What about the outcome [10] of the same molecule?
Answer: inactive

Question: And the outcome [11]?
Answer: inactive

Question: What about the outcome [12] of the same molecule?
Answer: inactive

Question: And the outcome [13]?
Answer: inactive

Question: And the outcome [14]?
Answer: inactive

Question: What does the source list for `O=c1oc2ccccc2c(O)c1C(CC(O)c1ccc(-c2ccc(Br)cc2)cc1)c1ccccc1` (configuration not stated)?
Answer: outcome [15]: inactive; outcome [16]: inactive; outcome [2]: inactive; outcome [17]: inactive; outcome [4]: inactive; AC50 [5]: 1.64 µM (active); AC50 [6]: 2.5 µM (active); AC50 [7]: 31.6 µM (active); AC50 [9]: 6.09 µM (active); outcome [10]: inactive; outcome [12]: inactive

Question: With `Oc1cc(Cl)c(Cl)cc1Cl` as the molecule, how does the AC50 [15] read?
Answer: 6.4 µM (active) and 3.09 µM (active)

Question: And the AC50 [1]?
Answer: 18.8 µM (active)

Question: What about the outcome [1] of the same molecule?
Answer: inactive

Question: And the outcome [16]?
Answer: inactive

Question: What about the AC50 [2] of the same molecule?
Answer: 68.6 µM (active) and 22.9 µM (active)

Question: And the AC50 [18]?
Answer: 5.4 µM (active) and 2.63 µM (active)

Question: And the AC50 [4]?
Answer: 24.5 µM (active) and 19.2 µM (active)

Question: And the AC50 [5]?
Answer: 60.1 µM (active) and 44.2 µM (active)

Question: And the AC50 [6]?
Answer: 65 µM (active) and 35 µM (active)

Question: And the outcome [7]?
Answer: inactive

Question: What about the outcome [8] of the same molecule?
Answer: inactive

Question: What about the outcome [9] of the same molecule?
Answer: inactive

Question: What about the AC50 [10] of the same molecule?
Answer: 21.7 µM (active)

Question: What about the outcome [10] of the same molecule?
Answer: inactive

Question: What about the outcome [12] of the same molecule?
Answer: inactive

Question: And the outcome [19]?
Answer: inactive

Question: And the AC50 [13]?
Answer: 26.3 µM (active)

Question: What about the outcome [13] of the same molecule?
Answer: inactive

Question: What about the AC50 [14] of the same molecule?
Answer: 100 µM (active)

Question: And the outcome [14]?
Answer: inactive

Source: PubChem BioAssay (EPA / NIEHS)
